# Source: PubChem BioAssay (National Center for Advancing Translational Sciences (NCATS))
# The list is not random: actives were taken first. Their share in the collection is about 9.5%.
# Tau fluor counter = counter-screen for tau fibril formation inhibitors; Potency, µM (doses to about 57.7 µM), without a hit: at the top dose activity change, negative = decrease; tau K18 P301L Alexa594 fluorescence, heparin fibrillization; hit rate 0.93% among 280,000; also: nearly all actives have a fitted effect of over 55% in size
#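 Human tau K18 P301L (15 uM unlabeled, 0.24 uM Alexa 594-labeled) in 100 mM sodium acetate pH 7 with 20 uM heparin, 6 hr at 37 C. ThT 30 uM added, 1 hr ambient; Alexa 594 FP and total fluorescence read at 555/632 nm.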
# ALDH1A1 block = blocks purified human ALDH1A1 activity; Potency, µM (titrated, usually from 75.3 µM), for inactives: at the top dose activity, negative = inhibition, usual class: inhibitors; P00352; Purified ALDH1A1, NADH fluorescence, propionaldehyde substrate; hit rate 7.3% among 220,000; active = well fitted inhibition curve with a large enough effect, not every such curve was filed as active; inconclusive = small, poorly fitted or top-dose-only effect, or another doubt; inactive = no such curve, though single readings can be large or run the other way;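 also: plate controls were no enzyme wells and a reference inhibitor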
# Tau ThT inhib = tau fibrillization inhibition (ThT binding). recombinant tau K18 P301L, heparin-induced fibrillization, ThT fluorescence. Potency, µM (top dose mostly 57.4 µM), for inactives: at the highest dose activity, negative = inhibition, actives largely listed as inhibitors. hit rate 2.1% among 270,000; also: nearly all actives have a fitted effect of over 55% in size
#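 Fibril formation assay: tau K18 P301L at 15 uM with trace Alexa 594 label, heparin inducer 20 uM, pH 7 sodium acetate buffer, 37 C for 6 hr; endpoint ThT signal.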
# HPGD block = HPGD (human) dehydrogenase inhibition; P15428; purified HPGD, NADH fluorescence kinetic, PGE2 substrate; Potency, µM, for inactives: top-dose activity change, negative = inhibition, usual class: inhibitors; hit rate 4.3% among 150,000; active = well fitted inhibition curve with a large enough effect, not every such curve was filed as active; inconclusive = small, poorly fitted or top-dose-only effect, or another doubt; inactive = no such curve, though single readings can be large or run the other way
# Target sequence (P15428 whole entry, looked up): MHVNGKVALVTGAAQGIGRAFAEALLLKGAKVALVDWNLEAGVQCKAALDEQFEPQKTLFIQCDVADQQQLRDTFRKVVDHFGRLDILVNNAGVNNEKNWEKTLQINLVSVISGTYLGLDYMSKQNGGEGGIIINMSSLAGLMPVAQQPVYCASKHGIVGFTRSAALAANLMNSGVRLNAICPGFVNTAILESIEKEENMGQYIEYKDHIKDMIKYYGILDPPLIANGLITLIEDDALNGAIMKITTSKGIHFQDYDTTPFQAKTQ
#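 20 nM HPGD preincubated 15 min at room temperature with compound in 50 mM Tris-HCl pH 8, 0.01% Tween 20. Started with 1 mM NAD+ and 30 uM prostaglandin E2; NADH fluorescence (360/450 nm) read 5 times over 30-s intervals, last minus first.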
# NPSR antag = antagonists of human neuropeptide S receptor cAMP signaling | Q6W5P4 | Potency, µM (titrated, usually from 38.3 µM), for inactives: top-dose activity change, negative = inhibition, actives largely listed as inhibitors | CHO-NPSR cells, cAMP TR-FRET, antagonist mode | hit rate 1% among 220,000; also: nearly all actives have a fitted effect of over 50% in size
# Target sequence (Q6W5P4 whole entry, looked up): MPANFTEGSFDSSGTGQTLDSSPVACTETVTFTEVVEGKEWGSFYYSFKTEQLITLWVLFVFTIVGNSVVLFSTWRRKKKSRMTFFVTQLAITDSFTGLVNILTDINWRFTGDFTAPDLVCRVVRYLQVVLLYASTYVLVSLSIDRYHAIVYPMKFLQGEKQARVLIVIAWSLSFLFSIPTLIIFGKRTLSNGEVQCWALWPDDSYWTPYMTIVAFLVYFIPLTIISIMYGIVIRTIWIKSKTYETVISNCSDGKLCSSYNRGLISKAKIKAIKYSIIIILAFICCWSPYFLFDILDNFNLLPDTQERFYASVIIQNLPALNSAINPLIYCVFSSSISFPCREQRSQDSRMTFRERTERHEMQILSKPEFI
# Tau fibril FP = inhibitors of human tau fibril formation | P10636 | K18 P301L tau heparin fibrillization, Alexa594 FP, 6 h | Potency, µM (highest dose often 57.7 µM), without a hit: at the highest dose activity, negative = inhibition, hits mostly inhibitors | hit rate 0.39% among 280,000; also: nearly all actives have a fitted effect of over 55% in size
#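 Read-out: fluorescence polarization of Alexa 594-labeled tau (0.24 uM), 555 nm excitation, 632 nm emission. Mixtures held 15 uM unlabeled K18 P301L, compound and 20 uM heparin, pH 7 acetate buffer, incubated 6 hr at 37 C.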
# The depositor's hits bear a star; ? = inconclusive; · = no result shown; [ ] = another dose, or the depositor's remark. Unless noted, calls follow the shape of the dose curve; as a rule, active = well fitted curve in the direction sought with a large enough effect; inconclusive = small, poorly fitted or top-dose-only effect, or another doubt; inactive = no such curve, though single readings can be large; an effect the other way counts as inactive or inconclusive. Unless noted, % is scaled to controls: 0 for no effect and ±100 for the full control effect; potency is read from the fitted curve at half-maximal effect.
SMILES,Tau fluor counter,ALDH1A1 block,Tau ThT inhib,HPGD block,NPSR antag,Tau fibril FP
Cc1ccc(NC(=O)c2ccc(-n3cccn3)c([N+](=O)[O-])c2)cc1,-19%,?,?,-18%,-10%[46.1 µM],-4%
COC(=O)CC1c2ccccc2C(Cc2ccc3c(c2)OCO3)=C(C)N1C(=O)OC (stereo unspecified),-11%,4%,-7%,-7%,·,6%
O=c1cc(O)nc(SCc2ccc(Cl)cc2)[nH]1,-17%,9%,?,-11%,-12%[46.1 µM],-9%
Cc1ccc(-c2nc(CSCC(=O)N3CCOCC3)c(C)o2)cc1,-9%,?,-26%,-16%,-8%[46.1 µM],-2%
CCOc1ccc(NC(=O)c2oc3ccccc3c2NC(=O)Cc2cccc(C)c2)cc1,?,·,0%,·,·,-9%
Cc1ccc(N2CCN(C(=S)c3ccc(-c4ccccc4[N+](=O)[O-])o3)CC2)cc1,?,·,?,·,-18%,-4%
Clc1ccccc1C(Nc1ncccn1)Nc1ncccn1,·,8%[13.5 µM],·,-6%,·,·
c1cncc(CNc2nc(-c3ccoc3)nc3ccccc23)c1,?,-2%,28µM*,-6%,·,?
COc1ccc2c(c1OC)C(=O)N(c1cccc(C)c1)C2=O,-1%,5µM*,1%,-13%,-26%[46.1 µM],-2%
COc1ccc(C)cc1NS(=O)(=O)c1ccc2c(c1)[C@H]1C=CC[C@H]1[C@@H](c1cccc(Cl)c1)N2,?,·,?,·,·,10%
Cc1cc(C)c2c(c1)[C@@H]1C=CC[C@@H]1[C@H](c1ccc(S(=O)(=O)N3CCOCC3)cc1)N2,-1%,25µM*,-14%,25µM*,-27%,0%
COc1ccc(NC(=O)c2cc(S(=O)(=O)N3CCCC3)oc2C)cc1,-9%,·,-5%,·,-12%,-5%
CC(=O)c1cccc(NC(=O)c2ccc(NS(=O)(=O)c3c(C)noc3C)cc2)c1,-15%,?,-13%,-13%,4%[46.1 µM],-4%
C=CCC1Cc2c(cccc2[N+](=O)[O-])C(CC=C)N1 (stereo unspecified),-27%,16µM*,?,·,-8%,-5%
COc1cc(/C=N/n2c(=S)[nH]nc(C)c2=O)cc([N+](=O)[O-])c1O,-11%,?,-5%,·,-22%,-2%
CCOc1ccccc1C(=O)Nc1cc(C(=O)NCC(C)C)ccc1Cl,-12%,10%,-4%,·,14%,1%
Cn1cc(C=C2C(=O)CC(C)(C)CC2=O)c2ccccc21,-15%,1.3µM*,?,-10%,13%,-9%
Cc1ccc(S(=O)(=O)NNC(=O)c2sccc2-n2cccc2)cc1,1%,10µM*,12%,-7%,-8%[46.1 µM],-1%
COc1ccc(CNC(=O)CCn2cccn2)cc1,4%,·,0%,·,·,3%
CCCS(=O)(=O)c1nnnn1-c1cccc(OC)c1,14%,1.4µM*,3%,22µM*,10µM*,-1%
Cc1noc(NS(=O)(=O)c2ccc(NC(=O)CSc3nc4c(cc3C#N)CCCC4)cc2)c1C,-7%,28µM*,?,28µM*,2%[46.1 µM],-1%
O=c1[nH]c(-c2ccccc2)cs1,3%,15%,6%,-1%,4%,-1%
O=C(Nc1ccc2nc(-c3ccco3)c(-c3ccco3)nc2c1)NC1CC1,13µM*[quencher],?,7.1µM*,?,2%[46.1 µM],?
Cc1ccc2nc(C3CCN(CC(=O)Nc4ccc5c(c4)OCCO5)CC3)[nH]c2c1,-11%,22µM*,-10%,-5%,-16%[46.1 µM],-7%
O=C(Cc1ccc(Cl)cc1)NN1C(=O)c2ccccc2C1=O,8%,14%,-2%,0%,8%,7%
SMILES,Tau fluor counter,ALDH1A1 block,Tau ThT inhib,HPGD block,NPSR antag,Tau fibril FP
O=Cc1ccc(C(=O)O)cc1,·,22µM*,·,-10%,·,·
O=C(Nc1nc2c(F)cc(F)cc2s1)C1CC(=O)N(Cc2ccco2)C1 (stereo unspecified),-29%,14µM*,?,·,12%,-12%
CCCCn1c(-c2cc(Cl)ccc2OC)n[nH]c1=S,1%,?,2%,28µM*,-14%[46.1 µM],8%
CSc1nc(N)nc(SCC(=O)C23CC4CC(CC(C4)C2)C3)c1C#N,?,25µM*,-1%,-18%,?,?
Cc1ccc(S(=O)(=O)NCc2ccco2)cc1C(N)=O,8%,2%,5%,·,9%,6%
Cc1ccc(-c2nn(C)c(=O)c3ccccc23)cc1CNC(=O)CN1CCOCC1,16%,?,2%,20µM*,-15%[46.1 µM],3%
Cc1cccc(N2C(S)=C(C#N)C(=O)NC2c2cccs2)c1 (stereo unspecified),-29%,-2%,32µM*,-12%,-10%,?
CC1(C)CC(=O)C(C=Nc2ccc(O)c(N=CC3=C(O)CC(C)(C)CC3=O)c2)=C(O)C1,?,1.1µM*,4µM*,·,-20%,?
O=C(Cc1cccs1)N1CCC(c2nc3c(nnn3Cc3ccccc3Cl)c(=O)[nH]2)CC1,-3%,?,-7%,16µM*,-16%[46.1 µM],5%
O=C(Cn1ncn2c(cc3sccc32)c1=O)NCCc1ccccc1,-5%,·,-4%,·,·,-10%
CCC(=O)OCn1nnc2ccccc2c1=O,2%,-2%,6%,·,24%,-2%
CC(C)c1ccc(NC(=O)Cn2c(=O)n(Cc3nc(-c4ccccc4)no3)c(=O)c3cc4c(cc32)OCO4)cc1,-22%,·,4%,·,·,?
COC(=O)c1c(-c2ccc(C(C)(C)C)cc2)csc1NC(=O)C1C2CCC(O2)C1C(=O)O (stereo unspecified),-5%,5µM*,?,3.2µM*,-18%,-13%
COc1ccc(OC)c(CC2C(=O)Nc3ccc(Br)cc32)c1 (stereo unspecified),-24%,·,-6%,·,·,-6%
O=C(COc1ccc(Cl)cc1Cl)Nc1ccc(Cl)cn1,-13%,15%,?,8.9µM*,-11%[46.1 µM],-6%
O=C(CCN1C(=O)C2C3C=CC(C3)C2C1=O)N1CC(=O)N(CCc2ccccc2)C(=O)C1 (stereo unspecified),8%,?,16%,3%,-4%[46.1 µM],1%
O=C(Nc1cccc(F)c1)c1ccc(-c2ccccc2C(F)(F)F)o1,?,?,-18%,-16%,-9%,?
O=C(CCN1C(=O)c2ccccc2S1(=O)=O)Nc1ccc2c(c1)OCCO2,4%,6.3µM*,2%,-16%,-8%[46.1 µM],-4%
O=C(/C=C1\NC2(CCCC2)Cc2ccccc21)C(=O)N/N=C/c1ccccc1O,-3%,4.5µM*,16%,-21%,-17%,1%
O=C(C1CCCCC1)N1CCCC(c2nc3c(nnn3Cc3ccccc3)c(=O)[nH]2)C1 (stereo unspecified),3%,16µM*,-13%,14µM*,?,-2%
Cc1noc(NS(=O)(=O)c2ccc(NC(=O)c3ccc(Br)cc3)cc2)c1C,-17%,·,-10%,·,·,-1%
CCN(c1cccc(C)c1)S(=O)(=O)c1nnc(NC(=O)c2ccccc2Cl)s1,-21%,·,-10%,·,·,-12%
